# Reference: PMC7819943, “Rice protein-binding microarrays: a tool to detect cis-acting elements near promoter regions in rice”
# The full ranking holds about 68,000 sequences; the median of “fluorescence intensity (a.u.)” is about 9,100, and the highest 2% start at about 16,000. The full list was thinned out, with the highest values kept by preference.
# Target: OsWRKY34 (Oryza sativa, UniProt Q0JBA9 1-250)
# Assay: protein-binding microarray (RPBM); PBS, 2% BSA, 51.3 ng/ul salmon testes DNA, 50 uM zinc acetate, 200 nM TF, 25 C, 1 h; high values mean tight binding
# Conditions: protein: recombinant; tags: N-terminal polyhistidine and DsRed monomer fusion (pET32a); label: CyDye5-dUTP incorporated in the synthesized complementary strand; 3' TTTTT single-stranded linker to array surface; dsDNA, one strand shown
# Method in brief: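 Transcription factors were made in E. coli BL21-CodonPlus as N-terminal fusions to a polyhistidine tag and DsRed, then purified on Ni–NTA. After primer extension with Cy5-dUTP and blocking with 2% BSA, a custom Agilent array was exposed for 1 h at 25 °C to 200 nM protein in PBS, 2% BSA, salmon testes DNA and 50 µM zinc acetate. Washed arrays were scanned on an Axon 4000B, and the binding signal is per-feature fluorescence intensity in arbitrary units.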
# Chain of OsWRKY34 (Q0JBA9 entry or part of it): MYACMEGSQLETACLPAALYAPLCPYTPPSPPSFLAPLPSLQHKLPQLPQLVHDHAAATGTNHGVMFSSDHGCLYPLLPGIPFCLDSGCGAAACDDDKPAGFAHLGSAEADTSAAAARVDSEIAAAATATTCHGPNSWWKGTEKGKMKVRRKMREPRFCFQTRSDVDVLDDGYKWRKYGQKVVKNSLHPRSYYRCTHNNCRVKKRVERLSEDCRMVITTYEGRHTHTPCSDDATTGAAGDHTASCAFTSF
row,Sequence,binding signal
1,CTCTGCACGTTTCTTTCCCCTAACAAATACATGTACACACCGGAGTCACCTAGTGCAG,9590 fluorescence intensity (a.u.)
2,GAAATATTTGACACCGTTGACTTTTTAGCATATGTTTGACCGGAGTCACCTAGTGCAG,30700 fluorescence intensity (a.u.)
3,CCGTATTTGAATATATGACGCCGTTGACTTTTTAACTAATCGGAGTCACCTAGTGCAG,17900 fluorescence intensity (a.u.)
4,AACTTTTTGATATACGCTCGATCATTCATCTTATTGAATACGGAGTCACCTAGTGCAG,8030 fluorescence intensity (a.u.)
5,AGACATTCTCCATTTTCTTTCTTCTCTTCACTCACACTCACGGAGTCACCTAGTGCAG,8800 fluorescence intensity (a.u.)
6,ATCTGTACAGTTTGTGACTAATTTGCAAGACGAATCTTTTCGGAGTCACCTAGTGCAG,11500 fluorescence intensity (a.u.)
7,GATGTGCCCTTTATTCACAACATTTAACAATTGTTACTTGCGGAGTCACCTAGTGCAG,8520 fluorescence intensity (a.u.)
8,TTTTTTTCTCCTTTCCTTCTTCTCTCTCTCTCTTTTTTTTCGGAGTCACCTAGTGCAG,8870 fluorescence intensity (a.u.)
9,CCTCGGCTCCCATCCACTACCGTTTGCTACTCCGGCGCCGCGGAGTCACCTAGTGCAG,10600 fluorescence intensity (a.u.)
10,GGAAAAGAACACCGGTCCATTTTGCAACTATTGTGAAGTTCGGAGTCACCTAGTGCAG,8220 fluorescence intensity (a.u.)
11,TGGAGGGGAGTGGGATCGCGATCACGGGTGGGGCGTCGGACGGAGTCACCTAGTGCAG,13100 fluorescence intensity (a.u.)
12,TCCTTCTGTCACCATTCGATTCCCAAACTCTCGCCGCCGCCGGAGTCACCTAGTGCAG,9140 fluorescence intensity (a.u.)
13,GGGTTTGGGGATCGATTGATTTATAGGCTTTTTTGTTTTTCGGAGTCACCTAGTGCAG,8810 fluorescence intensity (a.u.)
14,TCTCCTTGATTCCCGCTTCTCACACGCATTATTTGTTTCACGGAGTCACCTAGTGCAG,18500 fluorescence intensity (a.u.)
15,CAATCTCTCTCTCTCTCTCTCTCGCTGCTGCTGCTCCTTCCGGAGTCACCTAGTGCAG,9770 fluorescence intensity (a.u.)
16,TTTGTGGGTGGTTTTGGGCTAAAGATTCCGTTTCTTTCGACGGAGTCACCTAGTGCAG,9250 fluorescence intensity (a.u.)
17,CTCACGCGCTGCACCGCCGATACCCCACCCGCTGCTAGTTCGGAGTCACCTAGTGCAG,8670 fluorescence intensity (a.u.)
18,ACACATAAACTTCTAACTTTTCCGTCACATCGTTCCAATTCGGAGTCACCTAGTGCAG,8380 fluorescence intensity (a.u.)
19,CGTAGGTAAGTAGGGTTATTATAGTTATTTGTGTATATATCGGAGTCACCTAGTGCAG,9300 fluorescence intensity (a.u.)
20,CTACGTGAGCTCGTTGCTGTGTCTCCTCTCTCTGCATCGCCGGAGTCACCTAGTGCAG,9690 fluorescence intensity (a.u.)
21,GGGCGTGTGGTTGAGAACTTGATTGGGATGATGATGAGACCGGAGTCACCTAGTGCAG,10400 fluorescence intensity (a.u.)

row,Sequence,binding signal
1,TGCCTCCTTTTGTTTTGCGTCTCCTTATCAGAGTGGATTGCGGAGTCACCTAGTGCAG,8350 fluorescence intensity (a.u.)
2,ACACCTTCAATCGCTCTCTCATGAATTAACCGAACAAGACCGGAGTCACCTAGTGCAG,9340 fluorescence intensity (a.u.)
3,AGACTTTATTTTTTCCCTGGGCTAAGGACTAGTCCCATATCGGAGTCACCTAGTGCAG,8980 fluorescence intensity (a.u.)
4,GGCCGGCGACGCTGAACGGGGTGGGGTAGTCTGCTATTTACGGAGTCACCTAGTGCAG,18000 fluorescence intensity (a.u.)
5,GGGAGGGGTGCGGCGCGGTGGCGCTGGAGCGGAGGAGCGTCGGAGTCACCTAGTGCAG,9990 fluorescence intensity (a.u.)
6,ATCCTCCGCCGCCGCCTCACCTCCTCCGCCACCGCGCTCGCGGAGTCACCTAGTGCAG,8270 fluorescence intensity (a.u.)
7,GTTGTTGACTTTTTAAAATTTGTTTGACCATTCATCTTATCGGAGTCACCTAGTGCAG,23100 fluorescence intensity (a.u.)
8,CGATGACAAGTTGACGCACCTTGGGTGTACTTTTTCCTTCCGGAGTCACCTAGTGCAG,8280 fluorescence intensity (a.u.)
9,TTGGGAGGGAGAGTGGTAAAGGGTGCTGGGGCTTTGGCTGCGGAGTCACCTAGTGCAG,8840 fluorescence intensity (a.u.)
10,TCGCGACCTCTCATCTATCGATCTTTGCATACATATATATCGGAGTCACCTAGTGCAG,17800 fluorescence intensity (a.u.)
11,GCCATTGACAGCGTTGACCAAGTCAGCCGCTCCAGCCTCTCGGAGTCACCTAGTGCAG,14200 fluorescence intensity (a.u.)
12,TTGTCGTGTCACCTCCATTCTCACCCAACTTCCTTACCTACGGAGTCACCTAGTGCAG,13300 fluorescence intensity (a.u.)
13,CTTTAATAGTATAGCCAACTACTACCTCGGAATCACCTATCGGAGTCACCTAGTGCAG,20300 fluorescence intensity (a.u.)
14,AATATTTCATCAGTTTCTAAATTTTTGACGCCGTTGACTTCGGAGTCACCTAGTGCAG,10200 fluorescence intensity (a.u.)
15,ACTTTAGTTTTTTTCCGTTGCAGCACACGGTTTTTTTTAACGGAGTCACCTAGTGCAG,9170 fluorescence intensity (a.u.)
16,AGAGATGGTAGTGGTAAAGCGGAGGAGGGGTGGGGTGTTGCGGAGTCACCTAGTGCAG,16700 fluorescence intensity (a.u.)
17,TCTTTCTTCCATTGCACCTAGCTTTCATCTTCTTCTCTTCCGGAGTCACCTAGTGCAG,14200 fluorescence intensity (a.u.)
18,GGGGTCGGGGTGGGAGAGGGAGGCTACACTACAGCAGCAGCGGAGTCACCTAGTGCAG,11100 fluorescence intensity (a.u.)
19,TTTTTGGGGTTTTCTCTTCTTGATTGATTCGTTCTTGGCGCGGAGTCACCTAGTGCAG,13100 fluorescence intensity (a.u.)
20,AGGGGAGGCGTCGCTTGGTCGCCATCTTCGTCGTTTGCTTCGGAGTCACCTAGTGCAG,9720 fluorescence intensity (a.u.)
21,TGTTTTTTCCTTTTTTTTTCTTTTCTTTTTCTCTCTTCCCCGGAGTCACCTAGTGCAG,8200 fluorescence intensity (a.u.)

row,Sequence,binding signal
1,ATGTTGGGCCAGGCTCGAGCTCCTCCTCCTCCGCGTCGTCCGGAGTCACCTAGTGCAG,8140 fluorescence intensity (a.u.)
2,ACCCATTACAACCCTGTAGTACATGCCACACCGTTTGACACGGAGTCACCTAGTGCAG,10800 fluorescence intensity (a.u.)
3,ACTCACAGAAAGCGTCGGGGCGGGTCTGGGAGGGCTTGCGCGGAGTCACCTAGTGCAG,9140 fluorescence intensity (a.u.)
4,CTGGCACTTGGCACTTGGTTAATTCCACTCACTCATCACTCGGAGTCACCTAGTGCAG,8260 fluorescence intensity (a.u.)
5,AGGCAGGGTGGGTGGGTGGTGGGCTTGCTCGCTCCGCGTCCGGAGTCACCTAGTGCAG,19700 fluorescence intensity (a.u.)
6,TTGTTACTTTAATTTGTACATCATCATGCGGGTCCGTATACGGAGTCACCTAGTGCAG,16600 fluorescence intensity (a.u.)
7,CTGCCGAAGCAACGGATCTGAATCTACGTACCGAGCTTGTCGGAGTCACCTAGTGCAG,64600 fluorescence intensity (a.u.)
8,TATTGTGTACTACATCTTTTATTATTTCTTTCAAATTTCACGGAGTCACCTAGTGCAG,10500 fluorescence intensity (a.u.)
9,GTTTGTCGTAGTAGTTTATTTTTGACACCGGCTTTCAAATCGGAGTCACCTAGTGCAG,9880 fluorescence intensity (a.u.)
10,CGTGGCCCATCTCCAATTCTCCAGTTGCTTCCTTTTCGTTCGGAGTCACCTAGTGCAG,12600 fluorescence intensity (a.u.)
11,GCACCGGCGCCACCGCCCGCGCCCGCACCACCGCCCACGCCGGAGTCACCTAGTGCAG,8870 fluorescence intensity (a.u.)
12,ATCTCTTTCATCCGATTACTGTGTTTTTTCTGTGGTCCAACGGAGTCACCTAGTGCAG,8410 fluorescence intensity (a.u.)
13,GATTGCTTTGTGGGTGTATGGTTCATCTTCAATGGTTTACCGGAGTCACCTAGTGCAG,8030 fluorescence intensity (a.u.)
14,ATTATCCTCTTGTTTTTCAACTGGAATGAACCACCAACAACGGAGTCACCTAGTGCAG,9790 fluorescence intensity (a.u.)
15,ATATAGCCTACTACTAGCTCCAAATCATCTATAGTCAATGCGGAGTCACCTAGTGCAG,8120 fluorescence intensity (a.u.)
16,GGTTTGGAGGCGGAGGTGGCGCTGGAGGAGGCGGCGGTCTCGGAGTCACCTAGTGCAG,9970 fluorescence intensity (a.u.)
17,CGTGTTGGGGTTCTCTTCCTGCTGCTTTGGCCACCTGGGACGGAGTCACCTAGTGCAG,12500 fluorescence intensity (a.u.)
18,CCTTTTGTTTTTGGGGCTTGTAGTTTTTGGAAATTTGGGGCGGAGTCACCTAGTGCAG,18300 fluorescence intensity (a.u.)
19,AGGTGAGGTGGAGGAGGAGGAGGAGGAGGAGATCGGGATGCGGAGTCACCTAGTGCAG,8790 fluorescence intensity (a.u.)
20,GAGGAGAGAGAGAGAGAGTGGTGGTGGTGGTGGTGAGATGCGGAGTCACCTAGTGCAG,8460 fluorescence intensity (a.u.)
21,GACTATAGAGGCTTTGTTTGTTTGGGGTGTGTTTTTGTCTCGGAGTCACCTAGTGCAG,17200 fluorescence intensity (a.u.)

row,Sequence,binding signal
1,GCGGGGTGCGAGTGGATGGGTGGGCGTAGCGCGTGTCGTGCGGAGTCACCTAGTGCAG,10400 fluorescence intensity (a.u.)
2,ATCGCTGCTGTCTTCTCAAATTATAATTTACCGTTTTTAACGGAGTCACCTAGTGCAG,8090 fluorescence intensity (a.u.)
3,AGATAGTGGTGGTGGTCTGTGCATCGTTGACTTGATCATGCGGAGTCACCTAGTGCAG,10900 fluorescence intensity (a.u.)
4,TAATTACCTCTCTTTAGTTTTGGGGTATGTGTGCTTGGTTCGGAGTCACCTAGTGCAG,9680 fluorescence intensity (a.u.)
5,TCACTTTTTTTTCCATTCATTGTATGATTTCTTCTATTATCGGAGTCACCTAGTGCAG,10900 fluorescence intensity (a.u.)
6,TATATCACATTTAATTATTTTTCCCATGTTCTTGTTTTAACGGAGTCACCTAGTGCAG,9480 fluorescence intensity (a.u.)
7,AATGTTTGACGCCGTTGACTTTTTTAAACATGTTTGACCACGGAGTCACCTAGTGCAG,42500 fluorescence intensity (a.u.)
8,CACCTCCCCGCCCACCATTCCCACTTTCGCCCACACACACCGGAGTCACCTAGTGCAG,9570 fluorescence intensity (a.u.)
9,TTGTTGGGTGCTGAATTGCTGATGTGGTGGGGTGACATGACGGAGTCACCTAGTGCAG,12500 fluorescence intensity (a.u.)
10,TTCCCTAAATGTTTGACACCGTTGACTTTTTTTTAAACATCGGAGTCACCTAGTGCAG,33300 fluorescence intensity (a.u.)
11,GGTTTTAAAGGGGTTCCATACACGTATGATAATAAGAGACCGGAGTCACCTAGTGCAG,8180 fluorescence intensity (a.u.)
12,TCGAAATGTTTGACACCGTTGACTTTTTAGCACATGTTTACGGAGTCACCTAGTGCAG,19000 fluorescence intensity (a.u.)
13,TTCTTGTTTTCGTGGATCATCATCAACCTCAATAGAAACGCGGAGTCACCTAGTGCAG,8410 fluorescence intensity (a.u.)
14,ATGTTTTTATGCTGCATTCCCCATGTGTGTTTCCTTCTAACGGAGTCACCTAGTGCAG,19600 fluorescence intensity (a.u.)
15,ACTCACCTCTCTCATCTTTCGTGCACACATTTTTCAATTTCGGAGTCACCTAGTGCAG,17700 fluorescence intensity (a.u.)
16,CCGCCATGTGGGCCCCACCTCGCCGCCTCCGCTCCACTCTCGGAGTCACCTAGTGCAG,13600 fluorescence intensity (a.u.)
17,TTTCCTCCGTCCCTGAGCTGTACTCGCGCCAATCAATCATCGGAGTCACCTAGTGCAG,9570 fluorescence intensity (a.u.)
18,GATTTGGGTTGAAATATGATATGGGTTGGATTGGTTTGGACGGAGTCACCTAGTGCAG,16100 fluorescence intensity (a.u.)
19,TCTTCGTATAAAAAGTATGACGCCGTTGACTTTTCATATACGGAGTCACCTAGTGCAG,14500 fluorescence intensity (a.u.)
20,GTTCATCAATCTACTGTACTGGCCTCCTTCTCAGCTCTCACGGAGTCACCTAGTGCAG,9300 fluorescence intensity (a.u.)
21,ACTACAGTCCCTCGCCATGCATGCGCCGTCAGATGTCCAACGGAGTCACCTAGTGCAG,11500 fluorescence intensity (a.u.)
